Compound activity from PubChem.
Dicer processing – inhibitors of human Dicer processing of pre-microRNA; cat-ELCCA pre-miR-21 Dicer processing, chemiluminescence; hits give high values; AID 1347074; z-score at 25 µM; 6% of 47,000 active; Q9UPY3; in the data active means z-score above about 3, passing the limit was not always enough;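 further: plate controls were vehicle for no effect and no enzyme for full effect; higher signal means more uncleaved substrate so more Dicer inhibition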
Target sequence (Q9UPY3 whole entry, looked up): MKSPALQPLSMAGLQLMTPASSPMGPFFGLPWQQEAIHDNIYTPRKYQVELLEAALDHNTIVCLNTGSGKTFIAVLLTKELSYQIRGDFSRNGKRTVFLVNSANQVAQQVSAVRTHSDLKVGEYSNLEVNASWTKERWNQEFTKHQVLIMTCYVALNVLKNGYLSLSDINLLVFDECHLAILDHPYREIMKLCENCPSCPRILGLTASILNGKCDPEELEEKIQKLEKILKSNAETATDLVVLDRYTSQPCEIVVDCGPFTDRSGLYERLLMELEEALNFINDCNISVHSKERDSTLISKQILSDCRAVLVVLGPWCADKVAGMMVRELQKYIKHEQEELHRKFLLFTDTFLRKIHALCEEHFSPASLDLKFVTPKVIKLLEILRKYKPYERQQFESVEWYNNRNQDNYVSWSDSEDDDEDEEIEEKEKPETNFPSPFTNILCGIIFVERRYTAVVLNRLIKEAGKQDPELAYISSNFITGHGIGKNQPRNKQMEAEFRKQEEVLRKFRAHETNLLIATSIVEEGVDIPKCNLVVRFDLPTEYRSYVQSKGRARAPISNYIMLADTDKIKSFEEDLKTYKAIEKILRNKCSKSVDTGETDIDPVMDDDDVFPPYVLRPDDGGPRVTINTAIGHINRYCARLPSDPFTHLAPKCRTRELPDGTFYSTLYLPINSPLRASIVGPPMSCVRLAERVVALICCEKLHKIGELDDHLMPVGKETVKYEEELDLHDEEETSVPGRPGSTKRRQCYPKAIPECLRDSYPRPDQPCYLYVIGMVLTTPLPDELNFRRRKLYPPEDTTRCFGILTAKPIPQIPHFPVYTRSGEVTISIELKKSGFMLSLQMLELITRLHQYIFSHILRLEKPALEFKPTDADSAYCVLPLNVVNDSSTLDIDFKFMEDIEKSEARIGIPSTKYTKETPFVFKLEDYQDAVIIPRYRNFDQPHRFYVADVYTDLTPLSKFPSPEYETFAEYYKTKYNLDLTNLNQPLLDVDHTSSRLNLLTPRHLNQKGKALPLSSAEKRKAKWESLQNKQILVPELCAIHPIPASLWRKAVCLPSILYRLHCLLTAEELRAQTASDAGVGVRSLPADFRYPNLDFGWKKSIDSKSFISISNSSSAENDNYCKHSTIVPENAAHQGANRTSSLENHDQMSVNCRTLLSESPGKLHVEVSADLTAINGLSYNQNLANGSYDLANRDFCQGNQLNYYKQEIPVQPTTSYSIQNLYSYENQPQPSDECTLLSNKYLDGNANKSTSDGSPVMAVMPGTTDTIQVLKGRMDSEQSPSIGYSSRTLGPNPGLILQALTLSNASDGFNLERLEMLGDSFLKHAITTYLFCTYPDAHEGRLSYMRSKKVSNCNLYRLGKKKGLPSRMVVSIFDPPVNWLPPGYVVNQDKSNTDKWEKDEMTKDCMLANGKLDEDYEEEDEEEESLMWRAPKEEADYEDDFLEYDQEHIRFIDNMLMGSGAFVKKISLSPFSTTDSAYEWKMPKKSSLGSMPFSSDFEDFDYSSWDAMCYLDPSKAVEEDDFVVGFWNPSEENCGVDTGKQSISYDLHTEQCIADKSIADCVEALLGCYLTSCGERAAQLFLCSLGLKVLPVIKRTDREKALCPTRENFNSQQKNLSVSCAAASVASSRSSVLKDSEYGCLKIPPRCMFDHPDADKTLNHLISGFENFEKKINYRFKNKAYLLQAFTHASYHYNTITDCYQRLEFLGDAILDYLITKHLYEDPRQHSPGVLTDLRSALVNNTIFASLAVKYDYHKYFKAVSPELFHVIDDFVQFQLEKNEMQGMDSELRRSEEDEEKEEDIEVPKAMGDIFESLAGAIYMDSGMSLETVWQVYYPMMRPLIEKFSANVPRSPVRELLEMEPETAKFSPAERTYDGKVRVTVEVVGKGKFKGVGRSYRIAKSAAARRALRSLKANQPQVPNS
Starred values were filed as active, the others as inactive. The full list was thinned out, with hits kept by preference.

SMILES	Dicer processing
CSc1ccccc1N1C(=O)CSC1=S	0.19
CC1=C(C(=O)OCC(C)C)C(c2ccc(F)cc2)C2=C(CC(c3cccs3)CC2=O)N1 (stereo unspecified)	-0.18
CC(C)(C)S(=O)(=O)/C(C#N)=C/N1CCOCC1	-0.8
Nc1cc(=O)[nH]c(SCc2ccc(Cl)cc2Cl)n1	-0.88
COc1cc2c(cc1OC)-c1c(C#N)c(-c3ccc(C)cc3)c(C(=O)c3cccs3)n1CC2	6.2*
Cc1cc(C)c2nc(Nc3nc4ccccc4c(=O)[nH]3)nc(C)c2c1	3
COc1ccc(C2C(C#N)=C(N)Oc3cc(O)ccc32)cc1C (stereo unspecified)	-0.6
Cc1nn(-c2ccccc2)c(C)c1C(=O)Oc1ccc(Cl)cc1Cl	0.09
Nc1nc2nc(-c3ccc(OCc4ccccc4)cc3)cc(C(F)(F)F)n2n1	0.12
CC(C)CC(NCc1ccccc1O)C(=O)O (stereo unspecified)	-0.06
CCOc1cc(C2C3=C(CC(C)(C)CC3=O)Nc3[nH]n(-c4ccccc4)c(=O)c32)ccc1O (stereo unspecified)	-3.3
Cc1cccc(C)c1NC(=O)N(Cc1ccccc1)C(=O)CC#N	0.25
O=c1c2cc(-n3cccc3)ccc2oc2ncccc12	-8.3
O=c1[nH]c2ccccc2c(O)c1C=NCc1ccccc1	-0.78
CC(=O)COc1nc2c(c(-c3ccc(Cl)cc3)c1C#N)CCc1ccccc1-2	3.2*
O=C(NCCc1ccccc1)c1cnn2c1NC(c1ccc(Br)cc1)CC2C(F)(F)F (stereo unspecified)	-0.32
CCOC(=O)c1cnc(NC(=O)CSc2nnc3sc4ccccc4n23)s1	4.3*
Fc1ccc(-c2csc3ncnc(N4CCN(c5ccccn5)CC4)c23)cc1	2.4
Cc1oc2cc(Br)c(OC(=O)C(C)C)cc2c1C(=O)OC(C)C	-1.9
Cc1ccc(C(=O)CSc2nnc(-c3ccc4ccccc4c3)n2C)cc1	-0.36
C=CCN1C(=O)C(=O)/C(=C(\O)c2ccc(Br)cc2)C1c1ccc(OC)cc1 (stereo unspecified)	0.76
Cc1nc2c(cnn2-c2ccccc2)c(=O)n1-c1cccc2ccccc12	3.2*
Cc1cc2c(cc1C)CSC(C)(c1ccc([N+](=O)[O-])cc1)SC2	0.1
CC1(C)CC(=O)C2=C(C1)Nc1ccccc1NC2c1cc(Cl)ccc1O (stereo unspecified)	3.9*
Cc1ccc(C2c3c(oc4ccc(F)cc4c3=O)C(=O)N2c2nc(C)c(C)s2)cc1 (stereo unspecified)	0.21
SMILES	Dicer processing
O=C(O)c1cccc2cccc(Sc3cccc4cccc(CO)c34)c12	-0.86
Cc1onc(-c2c(F)cccc2Cl)c1C(=O)NC(=S)NC1CC(C)CC(C)(C)C1 (stereo unspecified)	-0.27
COc1cc(C2Nc3ccccc3NC3=C2C(=O)CC(c2cccs2)C3)cc(Br)c1O (stereo unspecified)	4.6*
CCOc1ccc(/C(O)=C2\C(=O)C(=O)N(c3nccs3)C2c2ccc(OC)c(OC)c2)cc1 (stereo unspecified)	3.6*
Cc1cccc(Cl)c1/C=N/NC(N)=S	-0.37
COC(=O)CSc1nc(C)cc(Oc2ccccc2)n1	3.7*
CC1=CCC2C(=O)N(c3ncccn3)C(=O)C2C1 (stereo unspecified)	3.7*
C=CCNc1nc(CC(=O)OCC)cs1	0.98
O=C(CSc1ccccn1)c1ccc(Cl)cc1	-1.8
Cc1ccc(S(=O)(=O)/C(=N/Nc2cc(C(F)(F)F)cc(C(F)(F)F)c2)[N+](=O)[O-])cc1	0.29
FC(F)(F)c1ccc(-c2nnc3ccc(NC4CC4)nn23)cc1	0.27
CS(=O)(=O)N1N=C(c2c(-c3ccccc3)c3cc(Cl)ccc3[nH]c2=O)CC1c1ccccc1F (stereo unspecified)	2
O=C(c1ccncc1)N1CCN(Cc2ccc3c(c2)OCO3)CC1	0.43
S=C(NCc1ccccc1Cl)Nc1cc(Cl)c(Cl)cc1Cl	1.4
N#Cc1nc(-c2ccccc2)oc1NCc1ccccc1	6.4*
COC(=O)c1scc2c(SCc3ccccc3)cc(C(F)(F)F)nc12	5*
COc1ccc2nc(SCC(=O)N3CCN(S(=O)(=O)c4ccccc4)C3)[nH]c2c1	0.36
CCN(CC(O)Cn1c2ccccc2c2ccccc21)S(=O)(=O)c1ccc(C)cc1 (stereo unspecified)	0.77
Cc1ccccc1-c1nc(NC(=O)CSc2nnc3ccccn23)ns1	3.5*
O=C(O)/C=C/C(=O)Nc1ccc(-n2nc(C(F)(F)F)cc2C(F)(F)F)cc1	20
CCOC(=O)c1c(NC(=S)N2CCCCC2)sc2c1CCN(C(=O)OCC)C2	-2
O=C(NNC(=S)Nc1cc(C(F)(F)F)cc(C(F)(F)F)c1)c1ccc[nH]1	0.45
CN(NC(=O)c1ccncc1Cl)c1cnc2ccccc2n1	0.34
Cn1c2c(c(=O)n(C)c1=O)CN(CCc1ccc(Cl)c(Cl)c1)CN2	-5.6
CCCCc1c(O)nc(SC)[nH]c1=O	-0.23
SMILES	Dicer processing
COC(=O)c1c(NC(=O)CCCOc2ccc(Cl)cc2)sc2c1CCC2	1.5
CCOc1ccc(N2CCCCn3c2nc2c3c(=O)n(CC(C)C)c(=O)n2C)cc1	-1.6
CCOC(=O)c1cnc(NNC(=O)c2ccc(Cl)cc2Cl)nc1C(F)(F)F	5.8
Clc1cccc(Cl)c1CSC1=NCCCN1C1CCCCC1	0.49
Cc1c(N)cccc1-c1nc2ccccc2o1	0.93
CCc1ccc2nc(NC3=NCN(Cc4ccccc4)CN3)nc(C)c2c1	2.4
C=C(C)Cn1c(SCCC(=O)OC)nc2sc3c(c2c1=O)CC(C)(C)OC3	1.2
COc1cc(OC)c([N+](=O)[O-])c(OC)c1	-1.4
O=C1CC(c2ccc(O)cc2)Oc2cc(O)ccc21 (stereo unspecified)	4.8*
O=C1NC(=S)S/C1=C/c1ccc(Sc2ccc(Cl)cc2)c([N+](=O)[O-])c1	5.2*
c1cnc(N2CCN(Cc3ccc4c(c3)OCO4)CC2)nc1	0.47
Clc1ccc(-c2csc(-c3[nH]ncc3Br)n2)cc1	0.99
O=C(N/C(=N\N=C1CCCCC1)SCc1ccccc1)Nc1ccccc1	2.3
O=C(/C=C/c1cccs1)Nc1ccc(N2CCOCC2)c(C(=O)O)c1	0.8
Cc1c(C)c(C)c(S(=O)(=O)Oc2c(Cl)cccc2Cl)c(C)c1C	6.9*
CCSc1sc(C(=O)OC)c(-c2ccc(Cl)cc2)c1C#N	0.97
CC1=C(C(=O)OC(C)C)C(c2ccc(O)cc2)n2c(nc3ccccc32)N1 (stereo unspecified)	0.06
Cc1ccccc1OCc1nnc2c3cnn(Cc4ccccc4)c3ncn12	0.11
Cc1ccnc(Nc2nc(-c3ccc(F)cc3)cs2)c1	2.1
CCc1ccc(S(=O)(=O)Nc2ccc3oc4c(c3c2)CCCC4)cc1	2.1
O=C1CSCC(=O)N1c1ccc(Cl)cn1	-3.1
Oc1c(C(Nc2ccccn2)c2ccccc2Cl)ccc2cccnc12 (stereo unspecified)	3.9*
COC(=O)c1sc(N2C(=O)c3oc4ccccc4c(=O)c3C2c2cccc(O)c2)nc1C (stereo unspecified)	3.8*
Cc1nn(-c2ccccc2)nc1CNS(=O)(=O)c1cn(C)c(C)n1	1.4
CCOC(=O)Cn1c(-c2ccccn2)nc2ccccc21	-0.59
CSc1ccc(CN2CCN(S(=O)(=O)c3ccccc3)CC2)cc1	2.4
O=C(CSc1n[nH]c(=O)n1-c1ccccc1)c1ccc2c(c1)OCCO2	1.2
